Results filed as inconclusive are left out. Calls of active or inactive are those of the source. Calls follow the shape of the dose curve; as a rule, active = well fitted inhibition curve with a large enough effect; inconclusive = small, poorly fitted or top-dose-only effect; inactive = flat fitted curve, though single readings scatter. Where a SMILES comes first, the peptide text is derived from it. Bridges are numbered along the chain shown (N, C = ends). [ ]: non-standard residue; d: D form. hArg = N=C(N)NCCCC[C@H](N)C(=O)O; Mpa = O=C(O)CCS
Experiments:
PC49 = assay: qHTS profiling for inhibitors of Plasmodium falciparum proliferation (AID 504749);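 also: 0% = DMSO vehicle and full inhibition = artemisinin control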; settings: P. falciparum in erythrocytes, SYBR Green DNA, 72 h; series mostly up to 28.7 µM
How it was run: (§1)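 SYBR Green fluorescence of parasite DNA, read after lysis and overnight dark incubation, measured growth over 72 h in erythrocyte culture at 0.3% parasitemia and 2.5% hematocrit. Data normalised to DMSO and 0.29 uM artemisinin, with plate-drift correction.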

SC27B = assay: as above; settings: P. falciparum in erythrocytes, SYBR Green DNA, 72 h; series mostly up to 28.7 µM
How it was run: as §1

TAB109 = assay: as above; settings: P. falciparum in erythrocytes, SYBR Green DNA, 72 h; series mostly up to 28.7 µM
How it was run: as §1

TAB113 = assay: as above; settings: P. falciparum in erythrocytes, SYBR Green DNA, 72 h; series mostly up to 28.7 µM
How it was run: as §1

TAB165 = assay: as above; settings: P. falciparum in erythrocytes, SYBR Green DNA, 72 h; series mostly up to 28.7 µM
How it was run: as §1

CRL-7250 = normal cell line; assay: Cytotoxic Profiling of Annotated Libraries Using Quantitative High-Throughput Screening (AID 1296008); settings: Five cell lines viability, CellTiter-Glo ATP luminescence, 48-72 h; hits give low values; as to max response: % is scaled to controls: 0 for no effect and ±100 for the full control effect
How it was run: (§2)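 Cytotoxicity was measured as CellTiter-Glo ATP luminescence, read after 10 min at room temperature. Compound treatment of the cells lasted 48 or 72 hr at 37 degrees Celsius in a qHTS format.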

HEK293 = assay: as above; settings: Five cell lines viability, CellTiter-Glo ATP luminescence, 48-72 h; hits give low values
How it was run: as §2

HaCat [1] = assay: as above; settings: Five cell lines viability, CellTiter-Glo ATP luminescence, 48-72 h; hits give low values
How it was run: as §2

KB-3-1 = assay: as above; settings: Five cell lines viability, CellTiter-Glo ATP luminescence, 48-72 h, hits give low values
How it was run: as §2

NIH3T3 [2] = assay: as above; settings: Five cell lines viability, CellTiter-Glo ATP luminescence, 48-72 h; hits give low values
How it was run: as §2

HACAT [3] = assay: qHTS assay to identify novel small-molecules to repurpose for Merkel cell carcinoma treatment (AID 1296009); settings: MCC and control cell lines, CellTiter-Glo viability, 72 h; at 44.8 µM (top of the series) unless noted
How it was run: (§3)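 Cell viability, measured as CellTiter-Glo luminescence, was normalized between DMSO and no-cell wells. The cells had been exposed to 8- or 11-point compound dilutions for 72 hr at 37 degree celsius.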

MCC-13 = assay: as above; settings: MCC and control cell lines, CellTiter-Glo viability, 72 h; series mostly up to 46 µM
How it was run: as §3

MCC-26 = assay: as above; settings: MCC and control cell lines, CellTiter-Glo viability, 72 h; series mostly up to 46 µM
How it was run: as §3

MKL-1 = assay: as above; settings: MCC and control cell lines, CellTiter-Glo viability, 72 h; series mostly up to 46 µM
How it was run: as §3

MKL-2 = assay: as above; settings: MCC and control cell lines, CellTiter-Glo viability, 72 h; series mostly up to 46 µM
How it was run: as §3

UISO = assay: as above; settings: MCC and control cell lines, CellTiter-Glo viability, 72 h; series mostly up to 46 µM
How it was run: as §3

WaGa = assay: as above; settings: MCC and control cell lines, CellTiter-Glo viability, 72 h; series mostly up to 46 µM
How it was run: as §3

W2 = assay: qHTS profiling for inhibitors of Plasmodium falciparum proliferation (AID 504749);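 also: 0% = DMSO vehicle and full inhibition = artemisinin control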; settings: P. falciparum in erythrocytes, SYBR Green DNA, 72 h; series mostly up to 28.7 µM
How it was run: as §1

NIH3T3 [4] = assay: qHTS assay to identify novel small-molecules to repurpose for Merkel cell carcinoma treatment (AID 1296009); settings: MCC and control cell lines, CellTiter-Glo viability, 72 h; at 44.8 µM (top of the series) unless noted
How it was run: as §3
Also: nearly all actives have a fitted effect of over 60% in size.

NNC(=O)CP(=O)(c1ccccc1)c1ccccc1
inactive: Potency (PC49) | Potency (SC27B) | Potency (TAB109) | Potency (TAB113) | Potency (TAB165) | max response (CRL-7250) -0.948% | max response (HEK293) 0.687% | outcome (HaCat [1]) | max response (KB-3-1) -1.94% | max response (NIH3T3 [2]) -3.5% | outcome (HACAT [3]) | outcome (MCC-13) | outcome (MCC-26) | outcome (MKL-1) | outcome (MKL-2) | outcome (UISO) | outcome (WaGa)

C[N+]1(C)CCCC(OC(=O)C(O)(c2ccccc2)c2ccccc2)C1 (configuration not stated)
inactive: max response (CRL-7250) 2.14% | max response (HEK293) -3.74% | outcome (HaCat [1]) | max response (KB-3-1) -3.88% | max response (NIH3T3 [2]) 4.37% | outcome (HACAT [3]) | outcome (MCC-13) | outcome (MCC-26) | outcome (MKL-1) | outcome (MKL-2) | outcome (UISO) | outcome (WaGa)

CC(=O)OCC(COC(C)=O)OC(C)=O
inactive: Potency (PC49) | Potency (SC27B) | Potency (TAB109) | Potency (TAB113) | Potency (TAB165) | Potency (W2) | max response (CRL-7250) -1.86% | max response (HEK293) -3.97% | outcome (HaCat [1]) | max response (KB-3-1) 8.48% | outcome (NIH3T3 [2]) | outcome (HACAT [3]) | outcome (MCC-13) | outcome (MCC-26) | outcome (MKL-1) | outcome (MKL-2) | outcome (NIH3T3 [4]) | outcome (UISO) | outcome (WaGa)

CN(C/C=C/C#CC(C)(C)C)Cc1cccc2ccccc12
inactive: Potency (PC49) | Potency (SC27B) | Potency (TAB109) | Potency (TAB113) | Potency (TAB165) | max response (CRL-7250) -11.8% | max response (HEK293) -4.51% | outcome (HaCat [1]) | max response (KB-3-1) -0.279% | max response (NIH3T3 [2]) 2.57% | outcome (HACAT [3]) | outcome (MCC-13) | outcome (MCC-26) | outcome (MKL-1) | outcome (MKL-2) | outcome (UISO) | outcome (WaGa)

O=c1[nH]cnc2nc[nH]c12
inactive: Potency (PC49) | Potency (SC27B) | Potency (TAB109) | Potency (TAB113) | Potency (TAB165) | Potency (W2) | max response (CRL-7250) -2.48% | max response (HEK293) -1.3% | outcome (HaCat [1]) | max response (KB-3-1) -17.5% | max response (NIH3T3 [2]) -0.611% | outcome (HACAT [3]) | outcome (MCC-13) | outcome (MCC-26) | outcome (MKL-1) | outcome (MKL-2) | outcome (UISO) | outcome (WaGa)

CCN(CC)CC1CCCCN1CC(=O)N1c2ccccc2C(=O)Nc2cccnc21 (configuration not stated)
inactive: Potency (PC49) | Potency (SC27B) | Potency (TAB109) | Potency (TAB113) | Potency (TAB165) | Potency (W2) | max response (CRL-7250) -4.06% | max response (HEK293) 4.03% | outcome (HaCat [1]) | max response (KB-3-1) 6.89% | max response (NIH3T3 [2]) 4.32% | outcome (HACAT [3]) | outcome (MCC-13) | outcome (MCC-26) | outcome (MKL-1) | outcome (MKL-2) | outcome (UISO) | outcome (WaGa)

CN1C(C)(C)CCCC1(C)C
inactive: Potency (PC49) | Potency (SC27B) | Potency (TAB109) | Potency (TAB113) | Potency (TAB165) | Potency (W2) | max response (CRL-7250) -19.2% | max response (HEK293) -21.6% | outcome (HaCat [1]) | max response (KB-3-1) 7.25% | max response (NIH3T3 [2]) -1.07% | outcome (HACAT [3]) | outcome (MCC-13) | outcome (MCC-26) | outcome (MKL-1) | outcome (MKL-2) | outcome (UISO) | outcome (WaGa)

CC1CCN(CCCC(=O)c2ccc(F)cc2)CC1
inactive: Potency (PC49) | Potency (SC27B) | Potency (TAB109) | Potency (TAB113) | Potency (TAB165) | max response (CRL-7250) -0.306% | max response (HEK293) -0.532% | outcome (HaCat [1]) | max response (KB-3-1) -11.3% | max response (NIH3T3 [2]) -1.04% | outcome (HACAT [3]) | outcome (MCC-13) | outcome (MCC-26) | outcome (MKL-1) | outcome (MKL-2) | outcome (UISO) | outcome (WaGa)

O=C(NCN1CCOCC1)c1cnccn1
inactive: Potency (PC49) | Potency (SC27B) | Potency (TAB109) | Potency (TAB113) | Potency (TAB165) | Potency (W2) | max response (CRL-7250) 3.76% | max response (HEK293) 3.79% | outcome (HaCat [1]) | max response (KB-3-1) -13.5% | max response (NIH3T3 [2]) -0.98% | outcome (HACAT [3]) | outcome (MCC-13) | outcome (MCC-26) | outcome (MKL-1) | outcome (MKL-2) | outcome (UISO) | outcome (WaGa)

Cc1cccc(Nc2ccccc2C(=O)O)c1C
inactive: Potency (PC49) | Potency (SC27B) | Potency (TAB109) | Potency (TAB113) | Potency (TAB165) | Potency (W2) | max response (CRL-7250) 0.921% | max response (HEK293) -1.57% | outcome (HaCat [1]) | max response (KB-3-1) 3.77% | max response (NIH3T3 [2]) 1.27% | outcome (HACAT [3]) | outcome (MCC-13) | outcome (MCC-26) | outcome (MKL-1) | outcome (MKL-2) | outcome (UISO) | outcome (WaGa)

O=C1c2cccc(O)c2C(=O)c2c(O)cccc21
inactive: Potency (PC49) | Potency (SC27B) | Potency (TAB109) | Potency (TAB113) | Potency (TAB165) | max response (CRL-7250) -1.24% | max response (HEK293) -0.119% | outcome (HaCat [1]) | max response (KB-3-1) 2.38% | max response (NIH3T3 [2]) -0.518% | outcome (HACAT [3]) | outcome (MCC-13) | outcome (MCC-26) | outcome (MKL-1) | outcome (MKL-2) | outcome (UISO) | outcome (WaGa)

NC(=O)[C@@H]1CSSCCC(=O)N[C@@H](CCCCN=C(N)N)C(=O)NCC(=O)N[C@@H](CC(=O)O)C(=O)N[C@@H](Cc2c[nH]c3ccccc23)C(=O)N2CCC[C@H]2C(=O)N1 ([Mpa][hArg]GDWPC-NH2; disulfide 1-7)
inactive: Potency (PC49) | Potency (SC27B) | Potency (TAB109) | Potency (TAB113) | Potency (TAB165) | Potency (W2) | outcome (CRL-7250) | max response (HEK293) -7.03% | outcome (HaCat [1]) | max response (KB-3-1) 3.01% | max response (NIH3T3 [2]) -4.92% | outcome (HACAT [3]) | outcome (MCC-13) | outcome (MCC-26) | outcome (MKL-1) | outcome (MKL-2) | outcome (UISO) | outcome (WaGa)

Cc1ccc(S(=O)(=O)NC(=O)NC2CCCCC2)cc1
inactive: Potency (PC49) | Potency (SC27B) | Potency (TAB109) | Potency (TAB113) | Potency (TAB165) | Potency (W2) | outcome (CRL-7250) | max response (HEK293) 2.4% | outcome (HaCat [1]) | max response (KB-3-1) 3.8% | max response (NIH3T3 [2]) 0.0689% | outcome (HACAT [3]) | outcome (MCC-13) | outcome (MCC-26) | outcome (MKL-1) | outcome (MKL-2) | outcome (UISO) | outcome (WaGa)

CC(=O)N[C@@H](Cc1ccc(O)cc1)C(=O)O
inactive: Potency (PC49) | Potency (SC27B) | Potency (TAB109) | Potency (TAB113) | Potency (TAB165) | max response (CRL-7250) -1.56% | max response (HEK293) -2.21% | outcome (HaCat [1]) | max response (KB-3-1) -4.16% | max response (NIH3T3 [2]) -2.52% | outcome (HACAT [3]) | outcome (MCC-13) | outcome (MCC-26) | outcome (MKL-1) | outcome (MKL-2) | outcome (UISO) | outcome (WaGa)

From PubChem BioAssay (NCATS)
